Pf Dd2 growth: inhibitors of Plasmodium falciparum Dd2 growth | P. falciparum Dd2 growth, SYBR Green, 72 h | Potency, µM (titrated, usually from 28.9 µM), most hits filed as inhibitors | 4.3% of 120,000 active; active means well fitted inhibition curve with a large enough effect; further: nearly all actives have a fitted effect of over 65% in size
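Infected erythrocytes (Dd2, 0.3% parasitemia, 2.5% hematocrit final) are added to compound in RPMI-1640/Albumax II medium, grown 72 h at 37C in low oxygen, then lysed with saponin/Triton-X containing SYBR Green and read by fluorescence.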
Each line names hits and unclear results; the compound was inactive in the other large screens. The full list was thinned out, with hits kept by preference.

CCN(C(C)=O)C1CCN(Cc2nc(-c3cccc(Cl)c3)oc2C)C1 (stereo not drawn)	none
CN1CCC(CN2CCC(c3nn(C)c(=O)n3-c3ccccc3)CC2)CC1	none
CCCCCC(=O)N[C@H]1C[C@@H](Cc2cc(COC(=O)CCCCC)on2)C1(C)C	none
COC(=O)c1c(NC(=O)/C=C/c2ccc(OC)cc2)sc2c1CCC2	none
CCC(C)NC(=O)N1CC(n2cc(C(=O)NCC3CC3)nn2)C1 (stereo not drawn)	none
Cc1ccc(Cn2c(C3CCN(C(=O)c4sccc4C)CC3)n[nH]c2=O)cc1	none
CCCn1cc(-c2ccncc2)cc1C(=O)N1CCN(c2ccccc2OC)CC1	Pf Dd2 growth 4µM
Cc1ccc(NC(=O)CSc2nc3ccccc3c3nc(CCn4cncc4C)nn23)c(C)c1	none
COc1ccccc1Nc1ncc2c(n1)CN(C(=O)c1cccc(O)c1)CCN2	none
O=C1COc2ccc(-c3ccc(F)c(Cl)c3)nc2CN1Cc1nc2ccccc2s1	none
COc1cc(OC)c(C2C(C(=O)Nc3ccccc3)=C(C)Nc3ncnn32)cc1OC (stereo not drawn)	none
CN(Cc1cccnc1)C1CN(C(=O)c2cnn(C)c2)C1	none
O=C1NC(=NC2CCCCC2)C2(CCN([S+](=O)([O-])c3ccccc3)C2)N1c1cc(F)cc(F)c1 (stereo not drawn)	none
O=C(CN1C(=O)NC2(CCOCC2)C1=O)N1CCN(c2ccc(F)cc2)CC1	none
O=c1[nH]c(N2CCOCC2)nc2c1CCN(Cc1ccc(Cl)cc1)CC2	none
CC(C)CN1C(=O)c2ccccc2C(C(=O)NC(C)C)C12CCCCC2 (stereo not drawn)	none
COc1ccc(C(NC(=O)c2cccc(-n3cnnc3)n2)C2CC(O)C2)cn1 (stereo not drawn)	none
C[S+](=O)([O-])N1CC2(Cc3ccccc31)CN(C(=O)c1ccc(C(F)(F)F)cc1)C2	none
CC(C)CCN1C[C@@H]2C(=O)N(CCc3ccccc3)C(=O)[C@@H]2C1	Pf Dd2 growth 8.9µM
COc1ccc(N2C(=O)CSC23C(=O)N(Cc2ccccc2F)c2ccccc23)cc1Cl (stereo not drawn)	none
CCCc1noc(-c2ccn3c(CNC(=O)c4ccc(C)cc4C)nnc3c2)n1	none
COCCOC1CCOC2(CCN(C(=O)Cc3ccsc3)CC2)C1 (stereo not drawn)	none
COc1cccc(OCC2CN(Cc3cccc(C(F)(F)F)c3)C(=O)c3c(ccnc3-c3ccc(OCC(=O)O)cc3)O2)c1OC (stereo not drawn)	none
Cc1ccc(F)cc1S(=O)(=O)N1CCN(C2CCN(CCC(C)C)C2=O)CC1 (stereo not drawn)	none
CNC(=O)[C@@H]1C[C@H](Oc2cccnc2)CN1C(=O)CCC1CCCC1	none
CCc1ccc(NC(=O)c2ccc3c(c2)N(Cc2ccc(C)cc2)CCS3)cc1	Pf Dd2 growth 8.9µM
Cc1ccc(C2=NC3(CCN(C(=O)c4cccc(N(C)C)c4)CC3)ON2)cc1	none
Cc1cc(C)c2nonc2c1S(=O)(=O)N1C[C@@H](N(C)C)[C@H](C(C)C)C1	Pf Dd2 growth 11µM
Cc1ccc(CSCC(=O)N2CCN(c3cc(Cl)ccc3C)CC2)cc1	none
CCOc1ccc(C(=O)N2CCC3(CCC(=O)N(CCOC)CC3)CC2)cc1	none
COc1ccc(CCC(=O)NCCc2csc(-c3cccc(C)c3)n2)cc1	none
COc1ccc(-c2nc(C3CC3)nc3c2CCN(CC2CCCCC2)CC3)cc1	none
Cc1ccccc1CNC(=O)c1ccc2c(c1)N(C)C1CCCN1C2=O (stereo not drawn)	none
c1cnc2nc(C3CCNCC3)[nH]c2c1	none
C=CCNC(=O)CCc1c(C)nn(-c2ccc(F)cc2)c1Oc1ccccc1F	none
CN(Cc1nccn1Cc1ccccc1)C(=O)C1NCCc2[nH]cnc21 (stereo not drawn)	none
Cc1ccccc1OCC(=O)Nc1ccc2nc(SCC(=O)N(C)c3ccccc3)sc2c1	none
CN1CCCCCC(O)c2cc(C(=O)N3CCN(C4CCCCC4)CC3)ccc21 (stereo not drawn)	none
Cc1cc2c(c3oc(=O)c4ccccc4c13)CN(Cc1ccc(F)cc1)CO2	Pf Dd2 growth 0.79µM
Cc1nc(-c2cn(C3CCCN(C(=O)c4cccc(OC(F)(F)F)c4)C3)nn2)no1 (stereo not drawn)	none
Cc1ccc(CNC(=O)c2ccc3c(c2)CN(Cc2ccc(N(C)C)cc2)CCO3)cc1	none
COc1ccc(C(=O)NCCn2cc(SCC(=O)Nc3ccc4c(c3)OCCO4)c3ccccc32)cc1OC	none
CCc1ccc(-n2nc(C)c3c(C(=O)N4CCN(c5cccc(Cl)c5)CC4)cc(C)nc32)cc1	Pf Dd2 growth 11µM
Cc1sc2cc(C(=O)NCCN(C)C)[nH]c2c1CN1CCCCC1	none
N#CC1CCN(C(=O)C2CCCN(c3nc4ncccc4o3)C2)CC1 (stereo not drawn)	none
O=C(Nc1ccc(I)cc1)c1cc(-c2ccc[nH]2)n[nH]1	none
CCOCCn1nc(C)cc1C(=O)N1C[C@@H](C)[C@](O)(C2CC2)C1	none
CC(C)n1nc(C2CCOC2)nc1-c1n[nH]c2ccccc12 (stereo not drawn)	none
COC(=O)[C@@H]1Cc2c([nH]c3ccccc23)[C@H]2C[C@@H](NCCN3CCOCC3)C[C@@H](c3ccc(C(F)(F)F)cc3)N21	Pf Dd2 growth 8.9µM
CN(CCc1ccccn1)C(=O)CCC[C@H]1NC[C@@H]2CC1CN(Cc1ccccc1)C2	none
CN(Cc1cccs1)c1cc(C2CC(O)C2)ncn1 (stereo not drawn)	none
COc1ccc(CCN2Cc3cc(NC(=O)Cc4ccc(F)cc4)ccc3OC(C)C2=O)cc1 (stereo not drawn)	none
CC(C)NC(=O)N[C@H]1CCN(C(=O)c2cnccn2)[C@@H]1C(=O)N[C@@H](CCCNC(=O)c1cnccn1)C(N)=O	none
O=C(c1ccccc1F)N1CCCN(C(=O)C2CC2)c2ccccc21	none
CCOC(=O)c1ccccc1NC(=O)NC(C)c1c(-n2cccc2)sc(C)c1C (stereo not drawn)	Pf Dd2 growth 11.2µM
Cc1ccc(OCC(=O)N2CCC3(CC2)N=C(c2ccc(C)cc2)NO3)cc1	none
Cc1nc(CN2Cc3nc(-c4ccccc4)ccc3OCC2=O)cs1	none
O=C(C1CCCCC1)N1CCC(C2CCN(Cc3cccc(F)c3F)CC2)C1 (stereo not drawn)	none
CCc1ccc2c(c1)NC(c1ccc(C)cc1)=NC(c1cccs1)=N2	Pf Dd2 growth 13µM
COCCC1(NS(C)(=O)=O)CCN(C(=O)c2c(C)noc2C)CC1	none
COc1ccc(NC(=O)c2sc3nc(C)c(C(=O)Nc4ccc(C)cc4C)c(-c4sccc4C)c3c2N)cc1	Pf Dd2 growth 3.2µM
C=CCOC(=O)C1=CN(Cc2ccccc2)S(=O)(=O)N=C1C	none
CC(C)CCN1CCC(N2CCN(S(=O)(=O)c3ccc(F)cc3)CC2)C1=O (stereo not drawn)	none
COc1cccc(-c2cc(-c3nc(C4CC(=O)N(C5CCCCC5)C4)no3)[nH]n2)c1 (stereo not drawn)	Pf Dd2 growth 5µM
CCNc1ncnc2sc3c(c12)CCN(C(=O)c1ccnn1C)C3	Pf Dd2 growth 11.2µM
COC(=O)c1ccc(NC(=O)CSc2ccc(-c3sc(-c4ccccc4)nc3C)nn2)cc1	Pf Dd2 growth 12.6µM
CCOCc1cc(CN2CCN(c3ccccc3OC)CC2)c(O)c2ncccc12	Pf Dd2 growth 2µM
COCCOC1CN(C2CCN(C(=O)c3ccc(C)nc3)CC2)C12CCCCC2 (stereo not drawn)	none
O=C(NCCc1c[nH]c2ccccc12)C1CC(=O)N(c2n[nH]c3cccc(F)c23)C1 (stereo not drawn)	none
COc1ccccc1CCN1CCCC(CN(C)C(=O)C(=O)c2cccn2C)C1 (stereo not drawn)	Pf Dd2 growth 14µM
CCCNC(=O)N1CCOc2ccc(CN3CCc4ccccc4C3)cc2C1	none
COc1ccc(CNc2nc3c(S(=O)(=O)c4ccccc4)nnn3c3ccc(Cl)cc23)cc1	none
O=C(c1cccnc1)N1CCCC2(C1)C(=NC1CCCC1)NC(=O)N2c1cc(F)cc(F)c1 (stereo not drawn)	none
CCOCCCNc1nc2c(S(=O)(=O)c3ccc(CC)cc3)nnn2c2ccc(Cl)cc12	none
O=C(NC1CCN(c2cc(-c3cccs3)[nH]n2)C1)c1cc2ccccc2[nH]1 (stereo not drawn)	Pf Dd2 growth 14.1µM
